Measured values published in PubChem BioAssay AID1508621 (National Center for Advancing Translational Sciences (NCATS), 2021).
Records with an inconclusive call do not appear. Unmarked numbers belong to inactive results. The source made the active and inactive calls. Calls come from the whole dose curve; as a rule, active = well fitted inhibition curve with a large enough effect; inconclusive = small, poorly fitted or top-dose-only effect; inactive = no such curve, though single readings can be large or run the other way.

Test: Confirmatory qHTS for Identification of Small Molecule Inhibitors of Huntingtin Promoter Activity; note: nearly all actives have a fitted effect of over 65% in size
Conditions: HEK293 HTT promoter firefly luciferase reporter, 24 h; series mostly up to 57.5 µM; activity change, negative = inhibition: at the top concentration
Description: Assay Provider: Russell L. Margolis M.D.
Department Neurology, Johns Hopkins University School of Medicine, Baltimore, MD
Huntington's Disease (HD) is a neurodegenerative disorder caused by a CAG repeat expansion in exon 1 of huntingtin (HTT). While there are currently no disease-modifying treatments for HD, recent efforts have focused on development of nucleotide-based therapeutics to lower HTT expression. As an alternative to siRNA or oligonucleotide methods, we hypothesized that suppression of HTT expression might be accomplished by small molecules that either (1) directly decrease HTT expression by suppressing HTT promoter activity or (2) indirectly decrease HTT expression by increasing the promoter activity of HTT-AS, the gene antisense to HTT that appears to inhibit expression of HTT.
We developed and employed a high throughput screen for modifiers of HTT and HTT-AS promoter activity using luminescent reporter HEK293 cells; of the 52,041 compounds tested, we identified 898 replicable hits. We used a rigorous stepwise approach to assess compound toxicity and the capacity of the compounds to specifically lower huntingtin protein in 5 different cell lines, including HEK293 cells, HD lymphoblastoid cells, mouse primary neurons, HD iPSCs differentiated into cortical-like neurons, and HD hESCs. We found no compounds which were able to lower huntingtin without lowering cell viability in all assays, though the potential efficacy of a few compounds at non-toxic doses could not be excluded.
SEQUENCE No. (1, 2, 3, etc.); […] (e.g., Cells, Incubation, Reagent, etc.); VALUE and DESCRIPTION.
1; Reagent; 4 uL; 2,500 Hek293 luciferase reporter cells per wells
3; Compound; 23 nL; Control inhibitor / compound library
5; Reagent; 2.5 uL; Firefly Luc reagent; Dual-Glo Luciferase Reporter Assay System (Promega)
6; Time; 10 min; room temperature incubation
7; Detection; Luminescence; FLuc
NOTES (numbers refer to sequence above)
1; High-throughput screening, measuring luminescence from a Hek293 luciferase reporter, was performed in 1,536 well white-walled tissue-culture treated plates. 2,500 cells were plated in 4 uL of Opti-MEM per well using a Multidrop Combi Reagent Dispenser (ThermoFisher).
2; Assay plates were cultured for 24 hours.
3; Control inhibitor (PTC124; final concentration of 50 uM) and compound library (at final concentrations of 460 nM - 57.5 uM) were added to the assay plate using the Kalypsis Pintool Robotic System equipped with 1536 pinheads.
4; Cells were then incubated for 24 hours at 37C prior to luminescence measurements.
5; In all cases, luminescence was measured using the Dual-Glo Luciferase Reporter Assay System (Promega) following the manufacturer's instructions.
6; Room temperature incubation.
7; Luminescence signal was obtained using the PerkinElmer ViewLux plate reader. Results were normalized to vehicle control (0% activity) and zero RLU (-100% activity).
Potency is the fitted concentration of half-maximal effect.

Row | Structure (SMILES) | activity change, negative = inhibition [%] | Potency
1 | Cc1[nH]c2ccccc2c1CCNCc1ccc(C=CC(=O)NO)cc1 | 254 | 
2 | C#C[C@]1(O)CC[C@H]2[C@H]3CCc4cc(OC)ccc4[C@H]3CC[C@@]21C | -8.88 | 
3 | COc1cccc(CNC(=O)c2ccc3nc(N4CCCCC4)sc3c2)c1OC | -26.3 | 
4 | O=C(C=Cc1ccc(O)cc1)c1ccc(O)cc1O | 20 | 
5 | CC(=O)c1ccc(N2CCN(c3ncnc4c3cnn4-c3cc(Cl)ccc3C)CC2)cc1 |  | 7.57 µM (active)
6 | Cc1ccc(N2C(=O)C(CC(=O)Nc3ccccc3)N(CCC3=CCCCC3)C2=O)cc1 (stereo not given) | -1.96 | 
7 | Cn1c(=O)n(C)c2cc(NS(=O)(=O)c3ccc(F)cc3)ccc21 | 38.7 | 
8 | COc1cccc(-c2cn3c(n2)sc2cc(C(=O)NCc4cccs4)ccc23)c1 | 40.6 | 
9 | COc1ccc(-n2c(/C=C/c3cccc4ccccc34)nc3ccccc3c2=O)cc1Cl | -19.7 | 
10 | CCOC(=O)c1ccc(C#Cc2ccc3c(c2)C(C)(C)CCS3)nc1 | -21.2 | 
11 | COc1ccccc1NC(=O)CN1C(=O)C(C)(C)c2ccccc21 | -21.9 | 
12 | O=C(C=Cc1cccc(S(=O)(=O)Nc2ccccc2)c1)NO | 270 | 
13 | CC(=O)N1CCc2c(sc(NC(=O)CSc3ccccc3)c2-c2nc3ccccc3s2)C1 |  | 26.9 µM (active)
14 | O=C(O)c1ccc2c(c1)N(Cc1ccc(F)cc1)C(=O)c1ccccc1S2=O (stereo not given) | 1.14 | 
15 | CCc1c(C)sc2c1CCN(Cc1ccc(F)cc1)C2c1ccccc1 (stereo not given) | -16.4 | 
16 | COc1ccc(C2C=C(c3ccc(Br)cc3)Nc3nnnn32)c(OC)c1 (stereo not given) | -7.4 | 
17 | CC[C@@H]1C(=O)N(C)c2cnc(Nc3ccc(C(=O)NC4CCC(N5CCN(CC6CC6)CC5)CC4)cc3OC)nc2N1C(C)C (stereo not given in full) | 11.8 | 
18 | Cc1cc(Nc2sc(C(=O)c3ccc(F)cc3)c(N)c2C(=O)Nc2ccc(F)cc2)ccc1Cl |  | 1.69 µM (active)
19 | Cc1csc2nc(COC(=O)c3ccccc3NC(=O)c3ccccc3Cl)cc(=O)n12 | 1.39 | 
20 | O=C(Cn1c(=O)oc2cc(S(=O)(=O)N3CCCCC3)ccc21)NCc1ccc(Cl)cc1 | -22.9 | 

Row | Structure (SMILES) | activity change, negative = inhibition [%] | Potency
21 | O=C1C2=C(Nc3ccccc3SC2c2ccc(C(F)(F)F)cc2)c2ccccc21 (stereo not given) |  | 19 µM (active)
22 | COc1ccc(NC(=O)Cn2nc(-c3ccncc3)ccc2=O)cc1Cl | 0.17 | 
23 | COc1ccc(Nc2nc(-c3ccc(C)cc3)nc3ccccc23)c(OC)c1 | 5.08 | 
24 | CCOc1ccccc1NC(=O)C(=O)c1cc(C)n(-c2ccc(F)cc2)c1C | 37.3 | 
25 | O=C(c1ccc(CS(=O)c2ccccc2Cl)o1)N1CCN(c2cccc(C(F)(F)F)c2)CC1 (stereo not given) |  | 3.38 µM (active)
26 | COc1ccc([C@@H]2CNC(=O)C2)cc1OC1CCCC1 | -7.15 | 
27 | Cc1ccc(C)c(N2CCN(C(=O)c3nn(C)c4c3CS(=O)(=O)c3ccccc3-4)CC2)c1 |  | 23.9 µM (active)
28 | O=C(CSc1nccn1Cc1ccc(F)cc1)Nc1nc2ccccc2s1 | -4.54 | 
29 | CCS(=O)(=O)c1ncc(Cl)c(C(=O)N(Cc2ccccc2)c2ccc(OC)cc2)n1 |  | 10.7 µM (active)
30 | CCc1nc2ccc(C(=O)NCCc3ccc(OC)cc3OC)cc2nc1CC | -18.9 | 
31 | COc1ccc(-c2nc(CSCC(=O)N3CCN(c4cc(Cl)ccc4C)CC3)c(C)o2)cc1 |  | 9.53 µM (active)
32 | N#CC[C@H](C1CCCC1)n1cc(-c2ncnc3[nH]ccc23)cn1 | 4.44 | 
33 | COc1cc(C[C@@H](CO)[C@H](CO)Cc2ccc(O)c(OC)c2)ccc1O | -8.64 | 
34 | O=c1cc(-c2ccccc2)oc2cc(O)cc(O)c12 | -0.597 | 
35 | CC=C1NC(=O)[C@H]2CSSCCC=C[C@H](CC(=O)N[C@H](C(C)C)C(=O)N2)OC(=O)[C@H](C(C)C)NC1=O | 9.87 | 
36 | CCOC(=O)c1ccc(N2C(=O)c3[nH]nc(-c4ccccc4)c3C2c2cccs2)cc1 (stereo not given) |  | 13.5 µM (active)
37 | CCOc1ccc(S(=O)(=O)N(C(C)=O)c2ccc3oc(C)c(C(=O)OC)c3c2)cc1 |  | 4.78 µM (active)
38 | O=C(NCCC1=CCCCC1)c1ccc2c(c1)N(Cc1cccc(Cl)c1)C(=O)c1ccccc1S2(=O)=O | -7.04 | 
39 | Cc1ccccc1OCC(=O)Nc1ccccc1C(=O)OCc1cc(=O)n2c(C)csc2n1 | -16.3 | 
40 | Cn1c(=O)n(C)c2cc(NS(=O)(=O)c3ccccc3)c(NCc3ccccc3)cc21 | 4.2 | 
